# Measurements from PubChem BioAssay (NCI).
# The panel holds about 79,000 compounds, 15% with a hit somewhere; the sample as a whole holds those more often. Calls of active or inactive are those of the source. No stated cut-off is given here; in the data, active means growth inhibition above about 70%; inactive means the rest.
# Experiment: NCI Yeast Anticancer Drug Screen. Data for the rad50 strain (AID 155);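 further: 0% = growth of vehicle-only cultures of the same strain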
# Conditions: S. cerevisiae rad50 strain growth inhibition, hits give high values; at 50.0 µM unless noted
# Method in brief: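 Relative growth inhibition (compound vs vehicle) was measured in yeast with a defined repair-gene alteration.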
row,SMILES,growth inhibition
1,COc1cc2c(cc1OCc1ccccc1)C(Cc1cc(Br)sc1Br)=NCC2,57.8% (inactive)
2,C=C(NC(=O)C(c1ccccc1)c1ccccc1)C(=O)O,21.6% (inactive)
3,NC(=S)/N=C/C=C\c1ccccc1,-10.6% (inactive)
4,COC(OC)C(C)=O,-13.1% (inactive)
5,Cc1[nH]n(-c2ccc(Cl)cc2)c(=O)c1N=Nc1cccc(C(F)(F)F)c1,21.8% (inactive)
6,NC(Cc1ccc2nc3c4ccccc4c(=O)cc-3oc2c1)C(=O)O (centres undefined),-23.4% (inactive)
7,Cc1cccc[n+]1C,3.45% (inactive)
8,Cc1ccc(-c2ccc(C)cc2C(=O)O)c(C(=O)O)c1,-21.8% (inactive)
9,CC(=O)N1C(=O)CC23c4cccc([N+](=O)[O-])c4C(=O)N2CCCN13 (centres undefined),8.8% (inactive)
10,CCCCCCOc1ccccc1CO,14.7% (inactive)
11,Cc1ccccc1C(=O)c1ccccc1C,-16.3% (inactive)
12,O=c1[nH]c(Br)nc2c(N3CCCCC3)c[nH]c12,12.7% (inactive)
13,COc1ccc(-c2cc(-c3ccco3)c(C#N)c(=O)[nH]2)cc1,3.95% (inactive)
14,[O-]c1nn(-c2ccccc2)n[n+]1-c1ccccc1,-2.4% (inactive)
15,O=C(CCl)Nc1cc2ccccc2oc1=O,21% (inactive)
16,CCOC(=O)c1ccc(NC(=O)Nc2cc(Cl)ccc2C)cc1,38.9% (inactive)
17,CCN(CC)Cc1cc(O)ccc1NCCCNc1ccnc2cc(Cl)ccc12,49.4% (inactive)
18,C/C(=N\NS(=O)(=O)c1ccc(C)cc1)c1cccs1,-3.9% (inactive)
19,Nc1ccccc1[N+](=O)[O-],-14.4% (inactive)
